Screening data: PubChem BioAssay, National Center for Advancing Translational Sciences (NCATS)
This is a sample that favours compounds with a hit; in the whole collection about 8% have one here.
SARS PLP yeast: SARS-CoV PLP inhibition in yeast. S. cerevisiae expressing SARS-CoV PLpro, growth rescue. Potency, µM (titrated, usually from 32.9 µM), inactives show at the top dose activity, positive = growth rescue, hits mostly activators. 330,000 compounds, 0.19% hits. AID 485353; calls by dose curve; note: potency is the fitted concentration of half-maximal effect; 0% is about no effect; nearly all actives have a fitted effect of over 55% in size
HCMV antiviral: human cytomegalovirus inhibition | HFF cells, HCMV-luciferase reporter, 72 h; hits give low values | activity change, negative = inhibition, % at 57.5 µM | 410,000 compounds, 4.5% hits; in the data active = activity change below about -60%; inconclusive = no clear call, values can overlap the other calls; inactive = above about -39%; note: % is set by controls: 0 for no effect and ±100 for the full control effect
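Two-dose cell screen: HFF monolayers treated with compounds and infected with luciferase-expressing HCMV at 1 PFU/cell, 72 h at 37C, then lysed for luciferase measurement.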
HCV inhibitor: HCV inhibition | Huh7.5.1 HCVcc-Cre infection, luciferase reporter, 44 h | AID 651820 | 340,000 compounds, 3.4% hits | Potency, µM (highest dose often 41.8 µM), for inactives: top-dose activity change, negative = inhibition, usual class: inhibitors; active = well fitted inhibition curve with a large enough effect; inconclusive = small, poorly fitted or top-dose-only effect, or another doubt; inactive = no such curve, though single readings can be large or run the other way; note: potency is the fitted concentration of half-maximal effect; % is set by controls: 0 for no effect and ±100 for the full control effect
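Whole-lifecycle infectious HCVcc-Cre system; cells 1,000/well, compound then virus (~0.5 moi) added 4 h after plating, 44 h culture. Luciferase read 15 sec following 15 min substrate incubation, room temp.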
FMDV antiviral: antivirals against foot and mouth disease virus. FMDV antiviral cell-based qHTS. Potency, µM (doses to about 57.9 µM), for the others: at the highest dose activity change, negative = inhibition, actives largely listed as inhibitors. 410,000 compounds, 1.2% hits; calls by dose curve; tested in HEK293T cells; note: read-out not given here; potency is the fitted concentration of half-maximal effect; % is set by controls: 0 for no effect and ±100 for the full control effect; nearly all actives have a fitted effect of over 45% in size
Marburg entry inh: Marburg virus entry inhibition | 300,000 compounds, 1.8% hits | Potency, µM (titrated, usually from 37.8 µM), inactives show top-dose activity change, negative = inhibition, most hits filed as inhibitors | Marburg virus pseudotyped entry inhibition, cell reporter; calls by dose curve; tested in HEK293 cells; note: potency is the fitted concentration of half-maximal effect; % is set by controls: 0 for no effect and ±100 for the full control effect
Lassa entry inh: inhibitors of Lassa virus binding or cell entry | Lassa virus pseudotype entry inhibition, cell reporter | Potency, µM (series often up to 37.9 µM), without a hit: top-dose activity change, negative = inhibition, most hits filed as inhibitors | 300,000 compounds, 1.2% hits | AID 540256; calls by dose curve; tested in HEK293 cells; note: potency is the fitted concentration of half-maximal effect; % is set by controls: 0 for no effect and ±100 for the full control effect; nearly all actives have a fitted effect of over 50% in size
Starred values were filed as active, the others as inactive; i = inactive; ? = inconclusive; · = not tested or not shown; + = active, no number; [ ] = dose if it differs, or a comment.

SMILES	SARS PLP yeast	HCMV antiviral	HCV inhibitor	FMDV antiviral	Marburg entry inh	Lassa entry inh
Cc1ccc(Nc2c(-c3ccc(C)o3)nc3cccc(C)n23)cc1	·	-16.2	·	-3.5%	?	-11.0%[46.1 µM]
CN(C)c1ccc(NC(=O)Nc2ccc3c(c2)c(=O)n(C)n3Cc2ccccc2)cc1	·	-30.0	·	-13.3%	·	·
COc1ccc(-c2cn(Cc3cccc(OC)c3)nn2)cc1	·	35.5	?	62.8%	·	·
CC(C)NC(=S)N=Nc1c(O)[nH]c2ccc([N+](=O)[O-])cc12	1.9%	?	1.12µM*	?	-23.2%[46.1 µM]	?
N#Cc1c(NCCCO)nc(NCc2ccccc2)c2c1CCN(Cc1ccccc1)C2	-20.6%	22.9	11.2µM*	-9.7%	?	?
CCC1CCCCN1CCCNC(=O)c1c(O)nc2ccccn2c1=O (stereo unspecified)	-3.0%	-34.3	12.6%	13.9%	7.2%[46.1 µM]	·
Cc1ccc(-c2csc(-c3cc4c([nH]c3=O)CC(c3ccccc3)CC4=O)n2)cc1 (stereo unspecified)	·	0.4	·	-13.6%	-12.0%[46.1 µM]	8.0%[46.1 µM]
COc1cccc(-c2nn3c(=O)cc(CN4CCN(C(=O)COc5ccccc5C)CC4)nc3s2)c1	·	12.9	·	3.55µM*	·	18.0%[46.1 µM]
COCCn1c(C)cc(C(=O)CSc2cc(C)c3ccccc3n2)c1C	11.8%	?	?	9.7%	?	?
COc1cnc(-c2ccccn2)nc1Sc1ccc(Cl)cc1	?	-13.7	?	8.2%	?	?
CCOC(=O)C1CCCN(S(=O)(=O)c2ccc3[nH]c(=O)ccc3c2)C1 (stereo unspecified)	·	10.3	·	?	·	-0.3%[46.1 µM]
COc1ccc(C(=O)Nc2oc(-c3ccccc3)c(-c3ccccc3)c2C#N)cc1	2.8%	?	10µM*	-17.7%	?	?
CCOc1ccc(-n2c(SCc3nc(-c4ccc(OC)cc4)no3)nnc2-c2ccncc2)cc1	·	-13.9	·	?	-19.9%[46.1 µM]	-12.5%[46.1 µM]
COc1cc(C=NNc2ncnc3c2cnn3-c2ccccc2)ccc1O	·	·	·	·	·	15.8µM*
O=C(N[C@H]1CC[C@@]23CCCN2C(=O)CCC[C@H]3[C@H]1Cc1ccccc1)c1cccc(C(F)(F)F)c1	·	-1.3	·	·	·	·
c1ccc(-c2csc(Nc3ccccn3)n2)cc1	3.4%	13.5	-18.3%	-21.4%	?	?
N=c1n(CCN2CCOCC2)c2ccccc2n1CC(O)COc1ccccc1 (stereo unspecified)	1.9%	27.7	0.3%	-28.0%	?	-9.2%
CCN1CCN(Cc2ccc(NC(=O)c3cc(NC(=O)c4nccnc4N)cc(OC)c3)cc2C(F)(F)F)CC1	-3.9%	-1.3	-19.8%[8.37 µM]	-9.8%	·	·
COc1ccc(S(=O)(=O)N2CCCCC2)cc1NC(=O)CN(C)C1CCCCC1	0.0%	-38.2	11.2µM*	15.8%	?	?
Cc1ccsc1CN(C(=O)c1ccc(OCC(C)C)cc1)C1CCS(=O)(=O)C1 (stereo unspecified)	·	55.9	·	-11.5%	2.9%[46.1 µM]	8.91µM*
CCN(CC)S(=O)(=O)c1ccc(N2CCCCC2)c(C(=O)Nc2ccccc2N2CCOCC2)c1	?	?	5.62µM*	-8.4%	5.62µM*	10.3µM*
CC(C(=O)NCc1ccccc1)N1C(=O)c2ccccc2C1=O (stereo unspecified)	0.1%	6.0	16.1%	-12.7%	0.0%	0.9%
O=C(CNC(=O)c1ccc(S(=O)(=O)N2CCCC2)cc1)N/N=C/c1c(Cl)cccc1Cl	12.0%	-71.6*	?	?	?	?
Cc1ccc(O)c(NC(=O)c2cccc(S(=O)(=O)N3CCCCC3)c2)c1	-14.5%	-25.1	11.2µM*	-7.5%	-15.9%[46.1 µM]	-14.3%
Brc1cccc(CNc2nc3ccccc3n2CCN2CCCCC2)c1	0.3%	?	?	-28.8%	·	·
SMILES	SARS PLP yeast	HCMV antiviral	HCV inhibitor	FMDV antiviral	Marburg entry inh	Lassa entry inh
C=Cc1ccc(Cn2c(C(=O)O)c(CNCc3ccccc3)c3ccc(C)cc32)cc1	·	-102.4*	·	?	·	?
COc1cccc(/C=N/Nc2cc(Cl)nc(C)n2)c1O	-1.2%	54.0	0.1%	24.1%	25.9%	1.5%
Cn1c(N)c(S(=O)(=O)c2ccc(Br)cc2)c2nc3ccccc3nc21	1.9%	37.5	-1.4%	46.9%	6.31µM*	8.1%
COc1ccc(S(=O)(=O)Nc2ccccc2OC)cc1NC(=O)CC1CC2CCC1C2 (stereo unspecified)	6.8%	?	6.31µM*	-10.4%	?	?
CCC(CC)C(=O)c1c[nH]c(C(=O)N2CCN(c3ccc(OC)cc3)CC2)c1	0.2%	?	-1.3%	12.0%	?	1.8%
CC(C)NC(=O)c1cnc2sc(N3CCCCCC3)nn2c1=O	·	1.6	·	-7.1%	·	1.0%[46.1 µM]
CCOC(=O)c1sc(NC(=O)CC(C)c2ccccc2)nc1C (stereo unspecified)	8.9%	-4.1	?	-24.4%	5.62µM*	?
CCc1ccc(S(=O)(=O)c2c(C(=O)c3ccccc3)cnc3ccc(CC)cc23)cc1	·	-77.2*	·	11.6%	?	·
Cc1cccc(OCC(=O)OCc2cc(=O)n3nc(C4CC4)sc3n2)c1	·	13.3	·	-14.8%	·	1.7%[46.1 µM]
Cc1cc(C)nc(N2CCC(C(=O)NCCc3ccc(F)cc3)CC2)n1	-6.7%	-15.8	7.0%	-18.1%	?	1.8%
CCCSc1nsc(NC(=O)CCC)n1	-2.4%	-103.5*	-5.8%	3.3%	?	?
Cc1ccccc1NC(=O)c1cnc2sc(N3CCCC3)nn2c1=O	·	?	·	4.5%	·	-7.2%[46.1 µM]
CCOc1ccc(C(=O)N(CC(=O)Nc2cccc(C)c2C)CC2CCCO2)cc1OC (stereo unspecified)	4.0%	+	6.7%	13.5%	5.2%	0.4%
CC(=O)N(O)c1ccc(C=Cc2ccccc2)cc1	·	-98.8*	·	44.4%	·	·
COc1ccc(S(=O)(=O)N2CCCC2)cc1NC(=O)c1ccccc1	8.9%	-14.4	13.1%	-21.2%	8.2%[46.1 µM]	28.8%
CCOc1ccc2[nH]c(C)c(CN3CCCCCC3)c(=O)c2c1	1.7%	13.1	10.6%	-7.2%	-0.2%	8.2%
O=C(NCc1ccco1)c1ccc2c(=O)n(Cc3ccco3)c(SCC(=O)N3CCCC3)nc2c1	0.1%	-23.8	12.6µM*	-3.0%	?	10.4%
Cc1ccc(Cn2c(SCC(=O)N3CC(=O)Nc4ccccc43)nc3ccccc3c2=O)cc1	12.7%	-76.3*	10µM*	-18.2%	?	?
CCOc1ccc(Br)cc1S(=O)(=O)Nc1cccc(-c2ccc(OC)nn2)c1	·	16.9	·	13.2%	·	-5.3%[46.1 µM]
CCc1cc2c(=O)n(Cc3ccco3)c(SCC(=O)N3CCCc4ccccc43)nc2s1	-6.3%	17.7	10µM*	-14.0%	?	?
CC(=O)c1cccc(NC(=S)Nc2ccn(Cc3cccc4ccccc34)n2)c1	12.3%	?	11.2µM*	-7.0%	?	?
Oc1ccc(/C=N/Nc2nc(N3CCCC3)nc(N3CCCC3)n2)cc1O	-1.3%	-34.0	-15.8%	-12.1%	?	?
